Measurements reported in article PMC7862700, “An all-to-all approach to the identification of sequence-specific readers for epigenetic DNA modifications on cytosine”.

Experiments:
Experiment in all cases: DAPPL (digital affinity profiling via proximity ligation, sequencing); 10 mM Tris-HCl pH 7.5, 50 mM NaCl, 1 mM DTT, 4% glycerol, room temperature, 30 min; GST-TFs on glutathione beads, 16-mer random dsDNA library, 0.1% formaldehyde crosslink after washing; high values mean tight binding
Conditions in all cases: protein: recombinant; tags: N-terminal GST; dsDNA, one strand shown
FLI1 = molecular target: T1, FLI1 (Homo sapiens, UniProt Q01543 1-452)
T1 sequence: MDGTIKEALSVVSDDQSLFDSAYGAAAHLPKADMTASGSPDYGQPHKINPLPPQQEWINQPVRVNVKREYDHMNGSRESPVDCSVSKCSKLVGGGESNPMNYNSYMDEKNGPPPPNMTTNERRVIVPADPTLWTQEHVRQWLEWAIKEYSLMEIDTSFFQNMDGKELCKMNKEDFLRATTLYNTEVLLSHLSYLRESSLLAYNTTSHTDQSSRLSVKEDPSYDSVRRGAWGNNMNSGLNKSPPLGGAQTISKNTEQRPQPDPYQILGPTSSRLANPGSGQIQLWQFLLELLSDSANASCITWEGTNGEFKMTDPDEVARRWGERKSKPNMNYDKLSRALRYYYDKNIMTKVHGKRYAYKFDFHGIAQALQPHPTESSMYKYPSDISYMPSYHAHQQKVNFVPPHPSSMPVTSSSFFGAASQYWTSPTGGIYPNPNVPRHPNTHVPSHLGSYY
How it was run: (§1)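 After expression in yeast as GST fusions, human transcription factors were bound to glutathione beads, DNA-barcoded and mixed with a tag-only sample. The pools were incubated with 200 nmole of a 16-mer random double-stranded DNA library in Tris/NaCl/DTT/glycerol buffer (30 min, room temperature), washed and crosslinked with 0.1% formaldehyde. Proximity ligation with BsaI/T4 ligase ran for 1 h at 37 °C, before PCR amplification and sequencing on an Illumina NextSeq500. Binding signal is a hexamer's read frequency for a factor divided by its frequency for the tag-only sample.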

ELK1 = molecular target: T2, ELK1 (Homo sapiens, UniProt P19419 1-428)
T2 sequence: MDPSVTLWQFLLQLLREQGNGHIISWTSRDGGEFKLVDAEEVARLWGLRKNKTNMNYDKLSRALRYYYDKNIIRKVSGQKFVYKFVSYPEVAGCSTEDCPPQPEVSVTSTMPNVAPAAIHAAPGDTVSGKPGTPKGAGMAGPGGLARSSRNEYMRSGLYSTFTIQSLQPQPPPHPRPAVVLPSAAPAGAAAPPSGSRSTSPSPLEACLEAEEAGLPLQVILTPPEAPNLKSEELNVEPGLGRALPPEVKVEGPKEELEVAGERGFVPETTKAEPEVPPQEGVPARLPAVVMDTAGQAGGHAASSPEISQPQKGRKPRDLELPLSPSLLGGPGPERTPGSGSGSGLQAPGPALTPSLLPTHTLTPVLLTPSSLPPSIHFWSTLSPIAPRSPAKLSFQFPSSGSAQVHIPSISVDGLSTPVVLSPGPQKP
How it was run: as §1

GABPA = molecular target: T3, GABPA (Homo sapiens, UniProt Q06546 1-454)
T3 sequence: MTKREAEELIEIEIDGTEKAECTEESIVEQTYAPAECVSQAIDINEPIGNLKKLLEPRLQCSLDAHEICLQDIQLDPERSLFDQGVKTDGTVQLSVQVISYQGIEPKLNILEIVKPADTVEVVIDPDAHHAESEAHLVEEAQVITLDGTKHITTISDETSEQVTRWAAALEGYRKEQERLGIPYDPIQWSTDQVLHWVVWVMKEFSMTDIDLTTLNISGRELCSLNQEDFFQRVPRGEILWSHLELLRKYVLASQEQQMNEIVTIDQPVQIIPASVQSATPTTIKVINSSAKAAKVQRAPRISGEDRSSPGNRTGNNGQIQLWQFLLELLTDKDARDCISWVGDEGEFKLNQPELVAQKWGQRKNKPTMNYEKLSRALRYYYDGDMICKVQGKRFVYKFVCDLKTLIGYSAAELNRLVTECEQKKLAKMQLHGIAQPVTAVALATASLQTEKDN
How it was run: as §1

ERG = molecular target: T4, ERG (Homo sapiens, UniProt P11308 1-479)
T4 sequence: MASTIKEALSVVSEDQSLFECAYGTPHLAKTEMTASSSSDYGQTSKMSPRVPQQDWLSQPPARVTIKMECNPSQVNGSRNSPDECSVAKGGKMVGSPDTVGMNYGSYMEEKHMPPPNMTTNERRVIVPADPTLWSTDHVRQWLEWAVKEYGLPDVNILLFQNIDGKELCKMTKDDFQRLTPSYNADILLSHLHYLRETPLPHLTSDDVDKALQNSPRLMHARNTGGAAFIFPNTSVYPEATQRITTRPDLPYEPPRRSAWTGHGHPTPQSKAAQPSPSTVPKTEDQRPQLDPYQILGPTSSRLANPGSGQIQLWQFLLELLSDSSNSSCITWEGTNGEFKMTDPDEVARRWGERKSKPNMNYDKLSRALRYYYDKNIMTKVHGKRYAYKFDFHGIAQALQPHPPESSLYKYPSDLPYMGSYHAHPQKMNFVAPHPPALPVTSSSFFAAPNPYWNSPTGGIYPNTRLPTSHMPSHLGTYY
How it was run: as §1

ELF1 = ELF1 (Homo sapiens, UniProt P32519 1-619)
ELF1, sequence (P32519 whole entry): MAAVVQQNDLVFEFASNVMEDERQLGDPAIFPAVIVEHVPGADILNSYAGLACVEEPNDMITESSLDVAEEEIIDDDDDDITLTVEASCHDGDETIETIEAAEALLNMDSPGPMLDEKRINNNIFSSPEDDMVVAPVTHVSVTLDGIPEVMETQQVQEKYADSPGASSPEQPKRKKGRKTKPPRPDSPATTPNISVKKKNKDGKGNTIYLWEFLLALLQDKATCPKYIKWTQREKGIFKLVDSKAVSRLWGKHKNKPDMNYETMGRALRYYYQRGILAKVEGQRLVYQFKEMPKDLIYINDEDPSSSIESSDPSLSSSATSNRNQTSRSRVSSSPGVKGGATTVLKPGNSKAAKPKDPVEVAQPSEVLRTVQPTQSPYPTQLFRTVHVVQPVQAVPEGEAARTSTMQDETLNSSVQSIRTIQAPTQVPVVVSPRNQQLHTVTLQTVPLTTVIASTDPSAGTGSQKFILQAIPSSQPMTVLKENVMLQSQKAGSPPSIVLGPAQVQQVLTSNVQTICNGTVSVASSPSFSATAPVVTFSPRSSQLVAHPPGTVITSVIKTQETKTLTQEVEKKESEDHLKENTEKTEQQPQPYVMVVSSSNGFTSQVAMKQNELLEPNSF
How it was run: as §1

EHF = molecular target: T5, EHF (Homo sapiens, UniProt Q9NZC4 1-300)
T5 sequence: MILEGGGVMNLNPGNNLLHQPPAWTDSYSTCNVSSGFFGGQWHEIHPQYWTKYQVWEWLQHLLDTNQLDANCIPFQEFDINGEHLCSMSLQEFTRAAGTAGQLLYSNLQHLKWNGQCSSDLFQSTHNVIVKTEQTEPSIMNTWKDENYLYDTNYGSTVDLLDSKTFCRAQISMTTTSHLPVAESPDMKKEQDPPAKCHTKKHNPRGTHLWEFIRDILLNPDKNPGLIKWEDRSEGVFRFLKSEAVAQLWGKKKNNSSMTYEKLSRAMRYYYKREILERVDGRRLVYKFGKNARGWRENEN
How it was run: as §1

SPI1 = SPI1 (Homo sapiens, UniProt P17947 1-270)
How it was run: as §1

SPIB = SPIB (Homo sapiens, UniProt Q01892 1-262)
SPIB, sequence (Q01892 whole entry): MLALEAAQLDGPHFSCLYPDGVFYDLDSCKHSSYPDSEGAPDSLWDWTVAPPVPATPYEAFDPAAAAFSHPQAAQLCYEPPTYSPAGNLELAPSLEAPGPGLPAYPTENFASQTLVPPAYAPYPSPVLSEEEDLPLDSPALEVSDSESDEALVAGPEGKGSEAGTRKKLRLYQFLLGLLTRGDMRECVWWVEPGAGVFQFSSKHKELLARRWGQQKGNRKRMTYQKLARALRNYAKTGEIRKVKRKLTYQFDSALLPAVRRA
How it was run: as §1

ELK3 = molecular target: T6, ELK3 (Homo sapiens, UniProt P41970 1-407)
T6 sequence: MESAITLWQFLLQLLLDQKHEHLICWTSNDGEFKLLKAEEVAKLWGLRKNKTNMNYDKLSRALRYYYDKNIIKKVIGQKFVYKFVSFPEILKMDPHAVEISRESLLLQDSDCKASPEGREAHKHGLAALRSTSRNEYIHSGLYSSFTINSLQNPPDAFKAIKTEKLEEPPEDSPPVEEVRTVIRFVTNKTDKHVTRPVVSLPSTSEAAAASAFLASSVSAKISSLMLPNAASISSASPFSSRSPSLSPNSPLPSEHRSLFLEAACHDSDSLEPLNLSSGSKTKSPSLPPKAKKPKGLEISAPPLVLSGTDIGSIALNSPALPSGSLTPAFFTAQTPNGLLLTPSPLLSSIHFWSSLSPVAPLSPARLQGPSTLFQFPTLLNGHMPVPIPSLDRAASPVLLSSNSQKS
How it was run: as §1

FEV = molecular target: T7, FEV (Homo sapiens, UniProt Q99581 1-238)
T7 sequence: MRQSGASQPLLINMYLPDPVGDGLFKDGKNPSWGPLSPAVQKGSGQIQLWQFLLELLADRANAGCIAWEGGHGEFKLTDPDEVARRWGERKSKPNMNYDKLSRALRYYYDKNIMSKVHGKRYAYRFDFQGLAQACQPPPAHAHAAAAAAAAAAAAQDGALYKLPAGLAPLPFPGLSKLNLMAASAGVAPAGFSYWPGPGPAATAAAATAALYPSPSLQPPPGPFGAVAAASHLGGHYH
How it was run: as §1

ETV5 = ETV5 (Homo sapiens, UniProt P41161 1-510)
ETV5, sequence (P41161 whole entry): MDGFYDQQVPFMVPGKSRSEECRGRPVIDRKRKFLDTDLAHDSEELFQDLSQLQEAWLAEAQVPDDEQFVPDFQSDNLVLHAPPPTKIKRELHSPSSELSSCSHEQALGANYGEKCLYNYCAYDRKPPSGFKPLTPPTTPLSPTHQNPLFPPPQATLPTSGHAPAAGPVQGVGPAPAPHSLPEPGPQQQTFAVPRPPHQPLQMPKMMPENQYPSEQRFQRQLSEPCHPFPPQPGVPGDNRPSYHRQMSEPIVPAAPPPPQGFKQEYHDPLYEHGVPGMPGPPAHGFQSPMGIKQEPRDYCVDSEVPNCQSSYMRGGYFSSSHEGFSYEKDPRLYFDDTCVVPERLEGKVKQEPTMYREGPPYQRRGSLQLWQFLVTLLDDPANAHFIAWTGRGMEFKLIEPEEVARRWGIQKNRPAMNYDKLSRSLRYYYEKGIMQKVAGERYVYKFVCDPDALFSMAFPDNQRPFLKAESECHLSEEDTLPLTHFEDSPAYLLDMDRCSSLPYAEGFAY
How it was run: as §1

SPIC = molecular target: T8, SPIC (Homo sapiens, UniProt Q8N5J4 1-248)
T8 sequence: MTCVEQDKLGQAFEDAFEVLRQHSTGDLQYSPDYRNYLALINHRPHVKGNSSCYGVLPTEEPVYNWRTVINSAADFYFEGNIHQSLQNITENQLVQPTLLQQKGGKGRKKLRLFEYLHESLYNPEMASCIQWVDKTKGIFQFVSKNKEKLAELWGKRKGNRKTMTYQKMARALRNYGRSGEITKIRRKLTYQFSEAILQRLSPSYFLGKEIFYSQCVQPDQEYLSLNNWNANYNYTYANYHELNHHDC
How it was run: as §1

ELF4 = ELF4 (Homo sapiens, UniProt Q99607 1-663)
ELF4, sequence (Q99607 whole entry): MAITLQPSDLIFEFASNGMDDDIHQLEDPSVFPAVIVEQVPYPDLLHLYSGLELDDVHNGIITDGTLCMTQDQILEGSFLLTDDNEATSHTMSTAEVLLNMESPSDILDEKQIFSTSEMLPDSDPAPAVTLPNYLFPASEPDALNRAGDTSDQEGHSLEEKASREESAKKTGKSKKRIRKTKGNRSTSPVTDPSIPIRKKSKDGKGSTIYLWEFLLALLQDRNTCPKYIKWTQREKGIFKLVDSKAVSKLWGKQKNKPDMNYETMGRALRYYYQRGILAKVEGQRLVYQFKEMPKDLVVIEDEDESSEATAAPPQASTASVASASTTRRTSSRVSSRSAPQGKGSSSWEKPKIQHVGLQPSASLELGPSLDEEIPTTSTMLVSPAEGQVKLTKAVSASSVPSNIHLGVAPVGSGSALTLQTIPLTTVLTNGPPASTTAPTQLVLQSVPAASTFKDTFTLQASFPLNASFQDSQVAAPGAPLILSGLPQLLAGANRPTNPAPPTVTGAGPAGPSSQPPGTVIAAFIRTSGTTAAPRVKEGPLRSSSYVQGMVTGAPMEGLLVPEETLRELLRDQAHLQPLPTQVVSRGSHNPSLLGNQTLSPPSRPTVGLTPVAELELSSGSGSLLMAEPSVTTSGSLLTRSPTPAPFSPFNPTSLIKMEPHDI
How it was run: as §1

ELK4 = molecular target: T9, ELK4 (Homo sapiens, UniProt P28324-2 1-405)
T9 sequence: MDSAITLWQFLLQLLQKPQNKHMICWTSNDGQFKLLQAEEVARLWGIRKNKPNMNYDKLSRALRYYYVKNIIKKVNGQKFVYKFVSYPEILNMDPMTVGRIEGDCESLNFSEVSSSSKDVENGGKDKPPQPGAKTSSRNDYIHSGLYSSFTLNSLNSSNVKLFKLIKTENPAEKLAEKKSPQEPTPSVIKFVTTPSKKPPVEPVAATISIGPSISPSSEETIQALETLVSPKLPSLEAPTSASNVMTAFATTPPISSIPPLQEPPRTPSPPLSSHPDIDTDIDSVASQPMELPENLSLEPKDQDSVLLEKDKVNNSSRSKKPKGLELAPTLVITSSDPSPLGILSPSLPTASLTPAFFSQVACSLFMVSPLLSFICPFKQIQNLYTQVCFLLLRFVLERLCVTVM
How it was run: as §1

ETV2 = molecular target: T10, ETV2 (Homo sapiens, UniProt O00321 1-342)
T10 sequence: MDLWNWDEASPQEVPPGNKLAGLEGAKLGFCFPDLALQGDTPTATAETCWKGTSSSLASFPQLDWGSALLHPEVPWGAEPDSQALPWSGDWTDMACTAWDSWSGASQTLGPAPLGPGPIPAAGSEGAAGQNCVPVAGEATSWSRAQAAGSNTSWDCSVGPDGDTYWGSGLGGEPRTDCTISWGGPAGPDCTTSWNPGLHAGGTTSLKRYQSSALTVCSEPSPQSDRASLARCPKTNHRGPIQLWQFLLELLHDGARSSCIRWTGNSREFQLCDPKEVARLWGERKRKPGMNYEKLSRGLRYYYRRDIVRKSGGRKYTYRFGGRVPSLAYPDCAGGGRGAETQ
How it was run: as §1

ELF3 = molecular target: T11, ELF3 (Homo sapiens, UniProt P78545 1-371)
T11 sequence: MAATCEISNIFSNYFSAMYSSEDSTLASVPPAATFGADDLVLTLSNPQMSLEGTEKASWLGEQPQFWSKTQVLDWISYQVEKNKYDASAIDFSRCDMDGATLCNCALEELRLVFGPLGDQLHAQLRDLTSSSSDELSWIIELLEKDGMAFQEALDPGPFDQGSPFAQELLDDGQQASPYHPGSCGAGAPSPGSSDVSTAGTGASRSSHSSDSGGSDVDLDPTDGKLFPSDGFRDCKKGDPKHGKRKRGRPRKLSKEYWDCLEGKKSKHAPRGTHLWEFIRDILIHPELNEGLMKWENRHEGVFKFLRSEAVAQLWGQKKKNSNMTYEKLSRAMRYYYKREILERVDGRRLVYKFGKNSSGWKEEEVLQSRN
How it was run: as §1

ETV1 = ETV1 (Homo sapiens, UniProt P50549 1-477)
ETV1, sequence (P50549 whole entry): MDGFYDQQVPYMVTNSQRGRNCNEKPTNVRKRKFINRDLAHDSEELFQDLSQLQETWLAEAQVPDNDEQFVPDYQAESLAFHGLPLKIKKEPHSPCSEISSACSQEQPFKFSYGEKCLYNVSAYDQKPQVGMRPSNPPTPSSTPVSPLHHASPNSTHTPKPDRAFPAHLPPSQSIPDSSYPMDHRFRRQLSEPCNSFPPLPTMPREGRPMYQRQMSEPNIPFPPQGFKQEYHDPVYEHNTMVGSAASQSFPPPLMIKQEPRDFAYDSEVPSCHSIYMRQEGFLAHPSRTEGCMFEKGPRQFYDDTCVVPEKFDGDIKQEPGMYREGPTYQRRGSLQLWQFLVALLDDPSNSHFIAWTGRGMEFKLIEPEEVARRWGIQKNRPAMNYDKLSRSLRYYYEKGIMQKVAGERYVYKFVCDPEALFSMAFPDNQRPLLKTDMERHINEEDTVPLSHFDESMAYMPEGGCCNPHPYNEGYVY
How it was run: as §1

## CCCCGG
FLI1
  binding signal: 1.19 fold enrichment (6-mer frequency, TF over GST control)
ELK1
  binding signal: 1.18 fold enrichment (6-mer frequency, TF over GST control)
GABPA
  binding signal: 1.15 fold enrichment (6-mer frequency, TF over GST control)
ERG
  binding signal: 1.3 fold enrichment (6-mer frequency, TF over GST control)
ELF1
  binding signal: 1.22 fold enrichment (6-mer frequency, TF over GST control)
EHF
  binding signal: 1.24 fold enrichment (6-mer frequency, TF over GST control)
SPI1
  binding signal: 1.16 fold enrichment (6-mer frequency, TF over GST control)
SPIB
  binding signal: 1.27 fold enrichment (6-mer frequency, TF over GST control)
ELK3
  binding signal: 1.2 fold enrichment (6-mer frequency, TF over GST control)
FEV
  binding signal: 1.38 fold enrichment (6-mer frequency, TF over GST control)
ETV5
  binding signal: 1.27 fold enrichment (6-mer frequency, TF over GST control)
SPIC
  binding signal: 1.07 fold enrichment (6-mer frequency, TF over GST control)
ELF4
  binding signal: 1.2 fold enrichment (6-mer frequency, TF over GST control)
ELK4
  binding signal: 1.31 fold enrichment (6-mer frequency, TF over GST control)
ETV2
  binding signal: 1.24 fold enrichment (6-mer frequency, TF over GST control)
ELF3
  binding signal: 1.09 fold enrichment (6-mer frequency, TF over GST control)
ETV1
  binding signal: 1.29 fold enrichment (6-mer frequency, TF over GST control)
